# According to ChEMBL document CHEMBL5606460, “ASAP - DENV-2 NS2B-NS3 protease fluorescence single point” (2024):
# In all, about 2,000 compounds went through this assay and about 110 (5.5%) showed an effect of 50% or more. Shown is part of a subset that was picked to be rich in strong results.
# Biological target: Genome polyprotein (dengue virus type 2) (UniProt P29990)
smiles,measurement,setting,value
NC(=O)c1cccc(NC(=O)[C@@H](NC(=O)c2ccc(Oc3ccc(C(F)(F)F)cc3)cc2)c2ccc(OCc3ccccc3)cc2)c1,inhibition,"Thailand/16681/1984, Concentration 49.5 uM, Number of replicates 2.0, Standard deviation 0.7362133947681709 %",6.2%
same,inhibition,"Thailand/16681/1984, Concentration 99.01 uM, Number of replicates 2.0, Standard deviation 0.5343411171689955 %",12.7%
same,inhibition,"Thailand/16681/1984, Concentration 198.0 uM, Number of replicates 2.0, Standard deviation 1.7800185360663037 %",24.8%
N=C(N)NCCC[C@H](NC(=O)c1nccs1)C(=O)N[C@@H](CCCCN)C(=O)N[C@@H](C(N)=O)c1ccc(OCc2ccc(C(F)(F)F)cc2)cc1,inhibition,"Thailand/16681/1984, Concentration 49.5 uM, Number of replicates 2.0, Standard deviation 0.01715005842126491 %",96.2%
same,inhibition,"Thailand/16681/1984, Concentration 49.5 uM, Number of replicates 2.0, Standard deviation 0.019135343573522066 %",96.1%
same,inhibition,"Thailand/16681/1984, Concentration 49.5 uM, Number of replicates 2.0, Standard deviation 0.03570815875758177 %",95.6%
same,inhibition,"Thailand/16681/1984, Concentration 49.5 uM, Number of replicates 2.0, Standard deviation 0.054562972907415325 %",95.2%
same,inhibition,"Thailand/16681/1984, Concentration 49.5 uM, Number of replicates 2.0, Standard deviation 0.06140896980473687 %",95.7%
same,inhibition,"Thailand/16681/1984, Concentration 49.5 uM, Number of replicates 2.0, Standard deviation 0.10612104410339795 %",97.2%
same,inhibition,"Thailand/16681/1984, Concentration 49.5 uM, Number of replicates 2.0, Standard deviation 0.10687631562871318 %",95.4%
same,inhibition,"Thailand/16681/1984, Concentration 49.5 uM, Number of replicates 2.0, Standard deviation 0.10916370939109642 %",95.9%
same,inhibition,"Thailand/16681/1984, Concentration 49.5 uM, Number of replicates 2.0, Standard deviation 0.11089004430610264 %",91.3%
same,inhibition,"Thailand/16681/1984, Concentration 49.5 uM, Number of replicates 2.0, Standard deviation 0.12066541576232535 %",96.7%
same,inhibition,"Thailand/16681/1984, Concentration 49.5 uM, Number of replicates 2.0, Standard deviation 0.12893024416791762 %",95%
same,inhibition,"Thailand/16681/1984, Concentration 49.5 uM, Number of replicates 2.0, Standard deviation 0.18367124536344298 %",96.2%
same,inhibition,"Thailand/16681/1984, Concentration 49.5 uM, Number of replicates 2.0, Standard deviation 0.22697527774705212 %",95.7%
same,inhibition,"Thailand/16681/1984, Concentration 49.5 uM, Number of replicates 2.0, Standard deviation 0.262397512284336 %",95.2%
same,inhibition,"Thailand/16681/1984, Concentration 49.5 uM, Number of replicates 2.0, Standard deviation 0.3581065989316027 %",96.5%
same,inhibition,"Thailand/16681/1984, Concentration 49.5 uM, Number of replicates 2.0, Standard deviation 0.6751965592419794 %",94.5%
same,inhibition,"Thailand/16681/1984, Concentration 49.5 uM, Number of replicates 4.0, Standard deviation 0.3877656068031149 %",96.3%
same,inhibition,"Thailand/16681/1984, Concentration 49.8 uM, Number of replicates 2.0, Standard deviation 0.008615490185202914 %",98.3%
same,inhibition,"Thailand/16681/1984, Concentration 49.95 uM, Number of replicates 2.0, Standard deviation 0.5898131133050937 %",90.4%
same,inhibition,"Thailand/16681/1984, Concentration 50.0 uM, Number of replicates 2.0, Standard deviation 2.607110988642393 %",82.5%
same,inhibition,"Thailand/16681/1984, Concentration 98.52 uM, Number of replicates 2.0, Standard deviation 0.0007930351015809821 %",99.7%
same,inhibition,"Thailand/16681/1984, Concentration 99.01 uM, Number of replicates 2.0, Standard deviation 0.014371738167426778 %",98.3%
same,inhibition,"Thailand/16681/1984, Concentration 99.01 uM, Number of replicates 2.0, Standard deviation 0.015720437319775387 %",97.7%
same,inhibition,"Thailand/16681/1984, Concentration 99.01 uM, Number of replicates 2.0, Standard deviation 0.019361925031116632 %",97.6%
same,inhibition,"Thailand/16681/1984, Concentration 99.01 uM, Number of replicates 2.0, Standard deviation 0.03515249470681415 %",98%
same,inhibition,"Thailand/16681/1984, Concentration 99.01 uM, Number of replicates 2.0, Standard deviation 0.051056355111308946 %",98.5%
same,inhibition,"Thailand/16681/1984, Concentration 99.01 uM, Number of replicates 2.0, Standard deviation 0.05114267185705925 %",98.8%
same,inhibition,"Thailand/16681/1984, Concentration 99.01 uM, Number of replicates 2.0, Standard deviation 0.05214610402640662 %",98.2%
same,inhibition,"Thailand/16681/1984, Concentration 99.01 uM, Number of replicates 2.0, Standard deviation 0.05969881927955883 %",97.8%
same,inhibition,"Thailand/16681/1984, Concentration 99.01 uM, Number of replicates 2.0, Standard deviation 0.06259043026219424 %",97.6%
same,inhibition,"Thailand/16681/1984, Concentration 99.01 uM, Number of replicates 2.0, Standard deviation 0.0932706385798204 %",98.3%
same,inhibition,"Thailand/16681/1984, Concentration 99.01 uM, Number of replicates 2.0, Standard deviation 0.1268262734902538 %",98.1%
same,inhibition,"Thailand/16681/1984, Concentration 99.01 uM, Number of replicates 2.0, Standard deviation 0.1304084184388917 %",95.2%
same,inhibition,"Thailand/16681/1984, Concentration 99.01 uM, Number of replicates 2.0, Standard deviation 0.16720632611157116 %",97.6%
same,inhibition,"Thailand/16681/1984, Concentration 99.01 uM, Number of replicates 2.0, Standard deviation 0.19540492798887588 %",98.3%
same,inhibition,"Thailand/16681/1984, Concentration 99.01 uM, Number of replicates 2.0, Standard deviation 0.2057251739026474 %",97.9%
same,inhibition,"Thailand/16681/1984, Concentration 99.01 uM, Number of replicates 2.0, Standard deviation 0.39058866931676656 %",97.1%
same,inhibition,"Thailand/16681/1984, Concentration 99.01 uM, Number of replicates 4.0, Standard deviation 0.160745991426317 %",98.2%
same,inhibition,"Thailand/16681/1984, Concentration 99.5 uM, Number of replicates 2.0, Standard deviation 0.012726325201561474 %",99.3%
same,inhibition,"Thailand/16681/1984, Concentration 99.5 uM, Number of replicates 2.0, Standard deviation 0.04880672492519146 %",99.4%
same,inhibition,"Thailand/16681/1984, Concentration 99.9 uM, Number of replicates 2.0, Standard deviation 0.33233565552852545 %",95.1%
same,inhibition,"Thailand/16681/1984, Concentration 100.0 uM, Number of replicates 2.0, Standard deviation 1.0120962127020525 %",91.1%
same,inhibition,"Thailand/16681/1984, Concentration 198.0 uM, Number of replicates 2.0, Standard deviation 0.008588516202155942 %",97.6%
same,inhibition,"Thailand/16681/1984, Concentration 198.0 uM, Number of replicates 2.0, Standard deviation 0.009273655371549035 %",99.3%
same,inhibition,"Thailand/16681/1984, Concentration 198.0 uM, Number of replicates 2.0, Standard deviation 0.015984782353635714 %",99.5%
same,inhibition,"Thailand/16681/1984, Concentration 198.0 uM, Number of replicates 2.0, Standard deviation 0.02043009475977673 %",99%
same,inhibition,"Thailand/16681/1984, Concentration 198.0 uM, Number of replicates 2.0, Standard deviation 0.03091218457183012 %",99%
same,inhibition,"Thailand/16681/1984, Concentration 198.0 uM, Number of replicates 2.0, Standard deviation 0.034661568215359255 %",98.9%
same,inhibition,"Thailand/16681/1984, Concentration 198.0 uM, Number of replicates 2.0, Standard deviation 0.04180427892619749 %",98.9%
same,inhibition,"Thailand/16681/1984, Concentration 198.0 uM, Number of replicates 2.0, Standard deviation 0.05357033033128675 %",99.3%
same,inhibition,"Thailand/16681/1984, Concentration 198.0 uM, Number of replicates 2.0, Standard deviation 0.055172584924276895 %",99.5%
same,inhibition,"Thailand/16681/1984, Concentration 198.0 uM, Number of replicates 2.0, Standard deviation 0.06522309100757873 %",99.1%
same,inhibition,"Thailand/16681/1984, Concentration 198.0 uM, Number of replicates 2.0, Standard deviation 0.07510635839598934 %",99.3%
same,inhibition,"Thailand/16681/1984, Concentration 198.0 uM, Number of replicates 2.0, Standard deviation 0.08009654525967919 %",99.1%
same,inhibition,"Thailand/16681/1984, Concentration 198.0 uM, Number of replicates 2.0, Standard deviation 0.10986503295031769 %",99.2%
same,inhibition,"Thailand/16681/1984, Concentration 198.0 uM, Number of replicates 2.0, Standard deviation 0.15163694309685882 %",99%
same,inhibition,"Thailand/16681/1984, Concentration 198.0 uM, Number of replicates 2.0, Standard deviation 0.1571827940113163 %",98.9%
same,inhibition,"Thailand/16681/1984, Concentration 198.0 uM, Number of replicates 2.0, Standard deviation 0.24491837126989802 %",98.3%
same,inhibition,"Thailand/16681/1984, Concentration 198.0 uM, Number of replicates 4.0, Standard deviation 0.0821711955101111 %",99.2%
same,inhibition,"Thailand/16681/1984, Concentration 295.6 uM, Number of replicates 2.0, Standard deviation 0.015100035709695026 %",100%
same,inhibition,"Thailand/16681/1984, Concentration 295.6 uM, Number of replicates 2.0, Standard deviation 0.020829309708871917 %",99.9%
